# Data from article PMC7862700, “An all-to-all approach to the identification of sequence-specific readers for epigenetic DNA modifications on cytosine”.
# What was measured:
# Test in all cases: DAPPL (digital affinity profiling via proximity ligation, sequencing); 10 mM Tris-HCl pH 7.5, 50 mM NaCl, 1 mM DTT, 4% glycerol, room temperature, 30 min; GST-TFs on glutathione beads, 16-mer random dsDNA library, 0.1% formaldehyde crosslink after washing; high values mean tight binding
# Details in all cases: protein: recombinant; tags: N-terminal GST; dsDNA, one strand shown
# [1] = target: T1, FEV (Homo sapiens, UniProt Q99581 1-238)
# T1 sequence: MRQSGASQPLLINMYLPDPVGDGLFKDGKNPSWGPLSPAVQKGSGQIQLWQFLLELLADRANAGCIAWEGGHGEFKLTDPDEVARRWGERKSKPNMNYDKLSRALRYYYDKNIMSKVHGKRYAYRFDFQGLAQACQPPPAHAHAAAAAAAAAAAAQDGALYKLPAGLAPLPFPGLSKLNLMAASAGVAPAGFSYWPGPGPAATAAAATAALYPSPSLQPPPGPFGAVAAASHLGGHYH
# How it was run: (§1)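 GST fusions of human transcription factors were expressed in yeast and captured with glutathione beads. Once given DNA barcodes and pooled alongside a tag-only sample, they were incubated for 30 min at room temperature with 200 nmole of a random double-stranded 16-mer DNA library in Tris/NaCl/DTT/glycerol buffer, then washed, crosslinked (0.1% formaldehyde), proximity-ligated, PCR-amplified and sequenced on an Illumina NextSeq500. The binding signal of each hexamer is its read frequency for a factor divided by its frequency for the tag-only sample.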
# [2] = target: ETV5 (Homo sapiens, UniProt P41161 1-510)
# How it was run: as §1
# [3] = target: ELF4 (Homo sapiens, UniProt Q99607 1-663)
# How it was run: as §1
# [4] = target: ETV1 (Homo sapiens, UniProt P50549 1-477)
# How it was run: as §1
# [5] = target: T2, ERF (Homo sapiens, UniProt P50548 1-548)
# T2 sequence: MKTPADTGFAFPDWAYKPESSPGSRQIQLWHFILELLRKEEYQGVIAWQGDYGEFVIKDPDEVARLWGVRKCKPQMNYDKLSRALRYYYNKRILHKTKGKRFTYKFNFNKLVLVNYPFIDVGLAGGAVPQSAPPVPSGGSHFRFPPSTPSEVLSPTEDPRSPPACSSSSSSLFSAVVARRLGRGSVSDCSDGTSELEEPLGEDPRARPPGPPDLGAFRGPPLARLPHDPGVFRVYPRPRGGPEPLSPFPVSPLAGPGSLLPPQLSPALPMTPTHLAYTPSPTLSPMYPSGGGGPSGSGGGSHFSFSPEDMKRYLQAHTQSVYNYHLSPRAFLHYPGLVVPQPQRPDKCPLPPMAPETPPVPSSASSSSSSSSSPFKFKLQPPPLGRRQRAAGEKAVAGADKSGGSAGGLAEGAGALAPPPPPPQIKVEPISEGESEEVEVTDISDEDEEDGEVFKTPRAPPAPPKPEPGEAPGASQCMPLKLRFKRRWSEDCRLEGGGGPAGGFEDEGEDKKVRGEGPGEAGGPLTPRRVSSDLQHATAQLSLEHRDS
# How it was run: as §1
# [6] = target: T3, ETV3L (Homo sapiens, UniProt Q6ZN32 1-361)
# T3 sequence: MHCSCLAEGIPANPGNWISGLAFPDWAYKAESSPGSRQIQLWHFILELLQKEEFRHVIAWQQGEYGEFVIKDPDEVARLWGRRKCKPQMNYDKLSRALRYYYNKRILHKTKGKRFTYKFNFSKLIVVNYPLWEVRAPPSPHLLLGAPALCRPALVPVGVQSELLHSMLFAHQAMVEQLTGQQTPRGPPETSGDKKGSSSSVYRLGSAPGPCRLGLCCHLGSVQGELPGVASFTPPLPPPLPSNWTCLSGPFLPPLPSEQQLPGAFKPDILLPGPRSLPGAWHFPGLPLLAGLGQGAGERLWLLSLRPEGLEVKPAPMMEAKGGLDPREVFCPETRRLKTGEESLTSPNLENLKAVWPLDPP
# How it was run: as §1
# [7] = target: T4, ETS2 (Homo sapiens, UniProt P15036 1-469)
# T4 sequence: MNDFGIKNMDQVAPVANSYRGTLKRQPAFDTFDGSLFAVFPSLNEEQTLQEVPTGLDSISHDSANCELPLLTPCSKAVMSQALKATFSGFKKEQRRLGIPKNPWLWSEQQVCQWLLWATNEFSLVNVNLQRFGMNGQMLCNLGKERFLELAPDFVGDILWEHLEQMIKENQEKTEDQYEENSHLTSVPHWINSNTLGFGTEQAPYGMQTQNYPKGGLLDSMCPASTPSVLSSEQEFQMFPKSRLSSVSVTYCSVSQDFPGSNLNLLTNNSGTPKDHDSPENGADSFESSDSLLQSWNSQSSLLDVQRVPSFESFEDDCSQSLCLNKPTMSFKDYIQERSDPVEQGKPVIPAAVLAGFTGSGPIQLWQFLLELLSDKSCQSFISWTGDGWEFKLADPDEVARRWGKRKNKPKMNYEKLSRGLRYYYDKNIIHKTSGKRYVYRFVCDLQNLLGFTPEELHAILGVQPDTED
# How it was run: as §1
# [8] = target: T5, ELF5 (Homo sapiens, UniProt Q9UKW6-2 1-255)
# T5 sequence: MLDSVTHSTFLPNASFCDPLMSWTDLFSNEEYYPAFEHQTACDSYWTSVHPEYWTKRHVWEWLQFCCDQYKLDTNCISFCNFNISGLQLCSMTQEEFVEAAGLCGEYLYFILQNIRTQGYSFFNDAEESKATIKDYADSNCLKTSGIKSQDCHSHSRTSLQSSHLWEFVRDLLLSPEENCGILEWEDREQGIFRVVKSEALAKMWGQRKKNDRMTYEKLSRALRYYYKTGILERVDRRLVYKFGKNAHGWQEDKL
# How it was run: as §1
# [9] = target: T6, ETV3 (Homo sapiens, UniProt P41162-2 1-143)
# T6 sequence: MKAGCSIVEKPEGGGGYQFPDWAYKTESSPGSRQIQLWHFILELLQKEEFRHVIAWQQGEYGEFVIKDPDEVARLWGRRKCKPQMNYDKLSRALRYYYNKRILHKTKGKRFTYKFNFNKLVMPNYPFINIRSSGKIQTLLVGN
# How it was run: as §1
# [10] = target: ETV6 (Homo sapiens, UniProt P41212 1-452)
# How it was run: as §1
# Sequence of ELF4 (Q99607 whole entry): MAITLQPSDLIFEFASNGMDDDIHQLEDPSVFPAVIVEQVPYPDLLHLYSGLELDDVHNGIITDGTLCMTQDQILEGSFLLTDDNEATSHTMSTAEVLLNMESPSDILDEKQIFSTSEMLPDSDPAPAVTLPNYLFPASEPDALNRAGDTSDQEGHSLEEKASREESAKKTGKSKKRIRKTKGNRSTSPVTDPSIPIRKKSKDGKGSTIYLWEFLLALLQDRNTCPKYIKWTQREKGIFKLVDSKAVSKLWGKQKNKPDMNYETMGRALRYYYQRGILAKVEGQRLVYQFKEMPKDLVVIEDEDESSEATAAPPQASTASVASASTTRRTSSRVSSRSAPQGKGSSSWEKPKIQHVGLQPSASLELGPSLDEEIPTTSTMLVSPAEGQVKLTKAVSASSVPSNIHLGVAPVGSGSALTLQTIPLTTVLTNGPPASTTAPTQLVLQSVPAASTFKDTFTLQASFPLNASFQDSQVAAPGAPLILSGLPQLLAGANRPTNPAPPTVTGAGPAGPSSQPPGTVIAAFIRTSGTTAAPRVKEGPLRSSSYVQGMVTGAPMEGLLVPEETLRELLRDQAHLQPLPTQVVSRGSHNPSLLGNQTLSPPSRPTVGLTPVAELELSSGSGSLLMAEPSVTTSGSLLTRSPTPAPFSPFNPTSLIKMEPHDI
# Sequence of ETV6 (P41212 whole entry): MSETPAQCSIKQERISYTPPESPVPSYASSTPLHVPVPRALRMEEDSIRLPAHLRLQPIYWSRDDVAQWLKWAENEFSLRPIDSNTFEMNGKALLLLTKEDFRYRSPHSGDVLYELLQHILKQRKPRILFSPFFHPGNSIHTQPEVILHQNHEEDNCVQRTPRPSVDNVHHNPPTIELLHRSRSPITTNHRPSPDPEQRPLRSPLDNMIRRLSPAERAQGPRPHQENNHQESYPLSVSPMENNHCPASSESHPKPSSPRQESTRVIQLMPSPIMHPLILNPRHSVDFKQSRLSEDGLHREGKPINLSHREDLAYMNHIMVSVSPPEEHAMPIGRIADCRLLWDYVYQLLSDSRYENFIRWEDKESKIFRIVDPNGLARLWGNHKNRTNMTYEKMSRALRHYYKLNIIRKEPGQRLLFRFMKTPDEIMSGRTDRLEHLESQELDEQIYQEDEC
# Sequence of ETV5 (P41161 whole entry): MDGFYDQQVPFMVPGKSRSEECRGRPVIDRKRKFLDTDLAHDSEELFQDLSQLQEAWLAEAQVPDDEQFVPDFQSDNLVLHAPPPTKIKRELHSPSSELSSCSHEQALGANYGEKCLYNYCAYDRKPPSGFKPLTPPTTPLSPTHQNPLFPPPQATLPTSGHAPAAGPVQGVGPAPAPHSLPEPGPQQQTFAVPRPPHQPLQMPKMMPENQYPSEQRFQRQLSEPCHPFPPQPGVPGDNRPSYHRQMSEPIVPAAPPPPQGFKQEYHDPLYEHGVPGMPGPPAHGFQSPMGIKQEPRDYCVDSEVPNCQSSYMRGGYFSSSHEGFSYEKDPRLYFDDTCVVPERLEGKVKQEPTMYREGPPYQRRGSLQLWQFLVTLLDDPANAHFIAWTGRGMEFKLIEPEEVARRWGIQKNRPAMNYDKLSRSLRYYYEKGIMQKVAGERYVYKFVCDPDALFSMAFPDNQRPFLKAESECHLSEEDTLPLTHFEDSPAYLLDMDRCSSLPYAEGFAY
# Sequence of ETV1 (P50549 whole entry): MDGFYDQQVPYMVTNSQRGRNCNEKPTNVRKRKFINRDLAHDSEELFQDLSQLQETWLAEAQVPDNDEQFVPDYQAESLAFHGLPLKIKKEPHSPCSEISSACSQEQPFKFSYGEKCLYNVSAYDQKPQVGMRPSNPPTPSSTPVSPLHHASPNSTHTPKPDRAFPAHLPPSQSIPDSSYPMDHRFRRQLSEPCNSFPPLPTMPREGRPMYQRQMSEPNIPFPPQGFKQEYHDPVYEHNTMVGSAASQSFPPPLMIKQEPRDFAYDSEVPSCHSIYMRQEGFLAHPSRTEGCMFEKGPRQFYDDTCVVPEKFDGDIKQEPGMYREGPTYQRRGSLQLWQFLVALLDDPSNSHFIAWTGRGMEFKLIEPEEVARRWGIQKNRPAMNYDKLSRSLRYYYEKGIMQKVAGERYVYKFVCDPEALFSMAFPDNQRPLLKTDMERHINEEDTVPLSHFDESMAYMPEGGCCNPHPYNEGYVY
sequence,measurement,setting,value
ACCGCA,binding signal,[1],"1.17 fold enrichment (6-mer frequency, TF over GST control)"
same,binding signal,[2],"1.13 fold enrichment (6-mer frequency, TF over GST control)"
same,binding signal,[3],"1.15 fold enrichment (6-mer frequency, TF over GST control)"
same,binding signal,[4],"1.17 fold enrichment (6-mer frequency, TF over GST control)"
same,binding signal,[5],"1.11 fold enrichment (6-mer frequency, TF over GST control)"
same,binding signal,[6],"1.12 fold enrichment (6-mer frequency, TF over GST control)"
same,binding signal,[7],"1.18 fold enrichment (6-mer frequency, TF over GST control)"
same,binding signal,[8],"1.1 fold enrichment (6-mer frequency, TF over GST control)"
same,binding signal,[9],"1.09 fold enrichment (6-mer frequency, TF over GST control)"
same,binding signal,[10],"1.15 fold enrichment (6-mer frequency, TF over GST control)"
